# Hit rate of the full screen: of about 6,200 compounds, about 2,900 (47%) were called active. Rule as the data show it: active = inhibition above about 50%; inactive = the rest. The set was probably picked from earlier hits. This is one part of the list.
# Test: Mycobacterium tuberculosis growth inhibition, primary screen (AID 1259343)
# Details: inhibition: at 10 µM, active compounds read high; outcome: 10 uM
row,SMILES,inhibition
1,Cc1c(C(=O)NCc2ccc(Cl)c(Cl)c2)sc(=O)n1Cc1cccc(F)c1,41.3% (inactive)
2,CCOc1ccc(C(=O)Nc2cc(C)nn2-c2nc(C)cc(=O)[nH]2)cc1,102% (active)
3,C/C=C/c1c(F)c(F)c(Oc2ccc(C=O)cc2)c(F)c1F,88.6% (active)
4,Cc1cc(NCCCn2ccnc2)n2ncc(-c3ccc(Cl)cc3)c2n1,95.2% (active)
5,COc1ccc(NC(=O)CNS(=O)(=O)c2cnn(C)c2)cc1Cl,85.8% (active)
6,FC(F)(F)c1ccccc1CCNc1nncc(-c2ccccc2)n1,-20% (inactive)
7,O=C(CCOc1ccccc1)NC12CC3CC(CC(C3)C1)C2,87.8% (active)
8,N#CCSc1nnnn1-c1ccc(O)cc1,-12.8% (inactive)
9,O=C1N=c2ccc(Br)cc2=C1c1sc(NS(=O)(=O)Cc2ccccc2)nc1O,16.2% (inactive)
10,N#Cc1cc(C(=O)c2cc(Cl)cc(Cl)c2O)cn(-c2nccs2)c1=O,25.4% (inactive)
11,CSc1ccc(C=CC(=O)c2ccc3c(c2)OCCO3)cc1,-10.1% (inactive)
12,CN1c2ccccc2-c2nc3ccccc3n2C1c1ccco1 (configuration not stated),24.8% (inactive)
13,COc1cc(C=C2SC(=S)NC2=O)cc(Br)c1O,90% (active)
14,CCc1cc(=O)[nH]c(-n2nc(C)cc2NC(=O)c2cc(Cl)ccc2OC)n1,102% (active)
15,COCC(=O)Nc1ccccc1-c1ccc(C(C)C)cc1,48.2% (inactive)
16,O=C(Cc1cc(-c2cc3ccccc3o2)on1)N1CCCCC1,22.8% (inactive)
17,O=S(=O)(NCc1ccc(N2CCCC2)cc1)c1cccc(Br)c1,28.5% (inactive)
18,Cc1cc(C)n2c(NCc3ccccc3)c(-c3ccc(Cl)cc3)nc2c1,51.4% (active)
19,Cc1nn2c(-c3cccc(C(F)(F)F)c3)cc(C(=O)O)nc2c1-c1ccccc1,89.3% (active)
20,O=C(O)Cc1ccc(NC(=O)c2cccc(Br)c2)cc1,89.2% (active)
21,COc1cccc(-c2ccccc2NC(=O)C2CCN(Cc3cnc(C)nc3)CC2)c1,33% (inactive)
22,COc1ccc(N(CC(F)(F)F)C(=O)CCl)cc1,84.1% (active)
23,Cc1ccc(S(=O)(=O)NCC2CCN(c3ccccc3)C2)c(C)c1 (configuration not stated),52.8% (active)

row,SMILES,inhibition
1,O=C(O)/C=C/C=C/c1ccccc1,38.2% (inactive)
2,O=C(NN1CCOCC1)c1ccc(Oc2ccc(F)cc2)cc1,89.4% (active)
3,COc1ccc2c(=O)c(Oc3ccc(Cl)cc3)coc2c1,0.4% (inactive)
4,N#Cc1cccc(NCc2c(F)cccc2Cl)c1,30.2% (inactive)
5,O=S(=O)(CCCOc1ccc2c(c1)OCO2)N1CCCCCC1,86% (active)
6,CC(C(=O)Nc1cccc(Cl)c1)N(C)Cc1cccs1 (configuration not stated),5% (inactive)
7,O=C(c1cc(COc2cccc(C(F)(F)F)c2)on1)N1CCCC(CCCO)C1 (configuration not stated),47.5% (inactive)
8,O=P(Nc1cccc(F)c1)(Oc1ccccc1F)Oc1ccccc1F,22% (inactive)
9,O=C(c1ccc2nonc2c1)N1CCCC2(CCCc3ccccc32)C1 (configuration not stated),23.2% (inactive)
10,Cc1cc(OCC2CN(C(=O)COCc3ccccc3)CCO2)ccc1Cl (configuration not stated),50.5% (active)
11,CCc1cc(=O)[nH]c(-n2nc(C)cc2NC(=O)c2ccco2)n1,100% (active)
12,O=c1c2ccccc2nnn1CSc1ccc(F)cc1,72.2% (active)
13,C/C(Cl)=C\COc1cc(C)nc2ccc(Br)cc12,99.8% (active)
14,O=C(/C=C/c1ccc(O)c(O)c1)OCCc1ccccc1,102% (active)
15,Cc1ccn2c(=O)nc(SCCc3ccccc3)nc2c1,88.3% (active)
16,N#CC(C(=O)C1COc2ccccc2O1)c1nc2ccccc2s1 (configuration not stated),19% (inactive)
17,CC(=NNc1nc(C)cc(C)n1)c1cc2c(ccc3ccccc32)o1,16.4% (inactive)
18,COc1ccccc1OCCCOc1ccc(C)cc1Br,34.8% (inactive)
19,O=C(CNc1ccc2c(c1)OC(F)(F)O2)N1CCc2sccc2C1,-40% (inactive)
20,Cc1cccc(-c2ccc(CNC(=O)c3ccc(=O)n(C)n3)cc2)c1,55.3% (active)
21,COc1ccc(-c2cc(NC(=O)C3CC3)ccc2OC)cc1,93.7% (active)
22,Cc1cc2oc(NC(=O)c3ccc(=O)n(C)c3)nc2c(C)c1Cl,-2.23% (inactive)
23,Clc1cncc(Oc2ccc3c(C4CC4)noc3n2)c1,78.7% (active)

row,SMILES,inhibition
1,Cc1ccc(OCc2cc(C(=O)N(C)CC3Cc4ccccc4O3)no2)cn1 (configuration not stated),inactive
2,Fc1ccc(-c2cc(CNc3nccc(C4CCCC4)n3)no2)cc1,44.8% (inactive)
3,Cc1ccc(CCC2CCN(C(C)C(=O)Nc3ccc(S(N)(=O)=O)cc3)CC2)cc1 (configuration not stated),3.86% (inactive)
4,O=C(O)c1sc(Br)c(I)c1I,7.67% (inactive)
5,Nc1ccc(Cl)c(-c2nc3ccccc3o2)c1,-33.1% (inactive)
6,Cc1cc(C(C)(C)C)cc(C)c1CCN1CN(CCO)c2nc3ccccc3n2C1,66.6% (active)
7,O=C(C1=C(O)C(=O)N(c2ncccn2)C1c1ccc(Cl)c(Cl)c1)c1ccco1 (configuration not stated),-2.77% (inactive)
8,Brc1ccc(NCc2ccsc2)cc1,47.5% (inactive)
9,CC(C)Nc1nc(-c2ccc(Br)s2)cs1,17.8% (inactive)
10,CN(C)C=Nc1nc(-c2ccc3ccccc3c2)cs1,-25.4% (inactive)
11,CC(C)C1=NOC(c2nc(C(C)c3ccccc3)no2)C1 (configuration not stated),30.4% (inactive)
12,COc1ccc(CN2N=NC3C(=O)N(c4ccc(OC)c(Cl)c4)C(=O)C32)cc1 (configuration not stated),83.8% (active)
13,CCOc1ccc(OCCCOc2ccc(Cl)cc2)cc1,inactive
14,O=S(=O)(Nc1ccc(OC(F)F)c(Cl)c1)c1ccc(F)c(Cl)c1,-3.78% (inactive)
15,Cc1ccc(F)cc1Oc1ccc2c(C3CC3)noc2n1,46.9% (inactive)
16,Cc1cc(C)c(NC(=O)c2cc(C)nc3c2cnn3C(C)C)c(C)c1,59.8% (active)
17,OC(c1ccc(Cl)c(Cl)c1)c1ncc(-c2cccc(F)c2)[nH]1 (configuration not stated),23.7% (inactive)
18,O=C(Cc1c(F)cccc1Cl)Nc1nc2c(s1)CCCC2,95.5% (active)
19,Cc1nn(-c2ccccc2)c2[nH]cc(C(=O)Nc3ccccc3)c(=O)c12,53.1% (active)
20,CCn1c(SCC(=O)c2cc(C)ccc2C)nnc1-c1ccco1,52.6% (active)
21,COc1ccc(C2C(C(=O)c3ccccc3)C(O)(C(F)(F)F)N(C)C(=O)N2C)cc1 (configuration not stated),-22.5% (inactive)

# Reference: PubChem BioAssay AID1259343 (VanderVen Lab, College of Veterinary Medicine, Cornell …, 2017)
